# Source: PubChem
# Hits are enriched below; roughly 11% of the tested compounds scored in any of these assays.
# hNpr1 antagonist: Natriuretic polypeptide receptor (hNpr1) antagonism - Primary qHTS | HEK293 hNpr1 GloSensor cGMP, ANP-stimulated luminescence | Potency, µM (doses to about 46.3 µM), usual class: inhibitors | 76,000 tested, 1.6% active | AID 1347048, 2019; calls by dose curve; note: nearly all actives have a fitted effect of over 60% in size
# Target sequence (P16066 whole entry, looked up): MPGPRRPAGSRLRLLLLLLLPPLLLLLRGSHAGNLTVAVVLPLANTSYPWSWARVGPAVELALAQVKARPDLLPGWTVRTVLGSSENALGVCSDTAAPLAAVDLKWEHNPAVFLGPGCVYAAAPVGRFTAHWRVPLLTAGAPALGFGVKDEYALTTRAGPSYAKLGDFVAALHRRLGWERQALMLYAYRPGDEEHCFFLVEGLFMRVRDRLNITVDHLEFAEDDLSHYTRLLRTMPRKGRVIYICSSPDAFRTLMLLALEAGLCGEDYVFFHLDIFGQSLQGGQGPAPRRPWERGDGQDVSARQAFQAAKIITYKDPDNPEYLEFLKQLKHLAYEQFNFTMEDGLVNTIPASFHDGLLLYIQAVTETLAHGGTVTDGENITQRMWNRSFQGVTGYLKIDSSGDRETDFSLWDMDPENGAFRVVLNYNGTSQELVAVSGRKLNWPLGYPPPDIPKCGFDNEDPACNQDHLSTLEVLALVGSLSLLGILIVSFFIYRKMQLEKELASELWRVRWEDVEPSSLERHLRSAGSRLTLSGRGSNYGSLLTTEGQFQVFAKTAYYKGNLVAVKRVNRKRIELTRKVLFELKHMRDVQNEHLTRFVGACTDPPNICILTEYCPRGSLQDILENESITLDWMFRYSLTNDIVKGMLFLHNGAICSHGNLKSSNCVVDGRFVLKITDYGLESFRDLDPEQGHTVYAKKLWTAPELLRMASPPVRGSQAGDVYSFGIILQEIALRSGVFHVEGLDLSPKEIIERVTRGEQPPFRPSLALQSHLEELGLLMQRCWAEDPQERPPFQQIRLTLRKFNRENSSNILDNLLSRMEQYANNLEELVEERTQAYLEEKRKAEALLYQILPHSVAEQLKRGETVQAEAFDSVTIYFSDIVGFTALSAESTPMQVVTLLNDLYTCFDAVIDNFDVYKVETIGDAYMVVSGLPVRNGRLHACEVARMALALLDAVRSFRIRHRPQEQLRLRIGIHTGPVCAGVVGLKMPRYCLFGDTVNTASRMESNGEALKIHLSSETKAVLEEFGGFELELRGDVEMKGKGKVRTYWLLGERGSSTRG
#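 HEK293 cells stably expressing human Npr1 and cGMP GloSensor pGS-40F, loaded 2 h with 2% GloSensor reagent, given compound 30 min at room temperature. Luminescence read before and 20 min after 0.1 nM hNppA.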
# HEK293 tox: Cytotoxic Profiling in HEK 293 Cell Line of Diverse Libraries Using Quantitative High-Throughput Screening; Potency, µM (series often up to 115 µM), hits mostly inhibitors; HEK 293 viability, ATP luminescence (CellTiter-Glo), 48-72 h; 94,000 tested, 6.6% active; note: nearly all actives have a fitted effect of over 60% in size
#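 Read-out: CellTiter-Glo ATP luminescence. Cells: HEK 293, 250 cells/well. Exposure: 48 or 72 hr, 37 degree Celsius.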
# FLuc inh: Firefly luciferase inhibition profiling of diverse chemical library using quantitative high-throughput screening. purified P. pyralis luciferase, luminescence, biochemical. AID 1347043, 2019. Potency, µM (doses to about 115 µM), most hits filed as inhibitors. Luciferin 4-monooxygenase (Photinus pyralis), P08659. 76,000 tested, 2.5% active; note: nearly all actives have a fitted effect of over 65% in size
#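 Inhibitors were tested against purified firefly luciferase in a biochemical, low-substrate format (both substrates at 10uM) and luminescence measured with a CCD imager.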
# NIH3T3 tox: Cytotoxic Profiling in NIH 3T3 Cell Line of Diverse Libraries Using Quantitative High-Throughput Screening; Potency, µM (highest dose often 96.7 µM), actives largely listed as inhibitors; NIH 3T3 viability, CellTiter-Glo ATP luminescence, 48-72 h; 94,000 tested, 4.3% active; AID 1345082, 2018; note: nearly all actives have a fitted effect of over 55% in size
#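 Viability of NIH 3T3 cells after 48 or 72 hr compound treatment at 37 °C was assessed by CellTiter-Glo, with luminescence imaged following a 10 min room-temperature step.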
# Numbers stand for hits; 0 = inactive; ? = inconclusive; - = not tested or not shown. Unless noted, calls come from the whole dose curve; as a rule, active = well fitted curve in the direction sought with a large enough effect; inconclusive = small, poorly fitted or top-dose-only effect, or another doubt; inactive = no such curve, though single readings can be large; an effect the other way counts as inactive or inconclusive.
SMILES,hNpr1 antagonist,HEK293 tox,FLuc inh,NIH3T3 tox
COc1cccc(-c2cccc(C(=O)N3CCN(C(=O)N(C)C)CC3)c2)c1,-,?,-,0
COc1cncc(NC(=O)C2=NO[C@@H]3CN(Cc4ccccc4)C[C@H]23)c1,0,0,0,?
COC(=O)CNC(=O)c1nc2cccnc2n(Cc2ccccc2)c1=O,-,0,-,0
COc1ccc(F)cc1-c1ccc(CN2CCCCC2C(=O)NCc2ccc(Cl)cc2)cc1 (stereo not drawn),-,14µM,-,?
O=C(c1ccc(F)cc1)N1CCCN(c2ccnc3ccnn23)CC1,-,0,-,?
CCCCN1CCN(C(=O)[C@@]23CCCC[C@H]2N(CCC(C)C)C(=O)CC3)CC1,0,0,0,0
COc1ccc(C(=O)N2CCC3(CC2)C(=NC2CCCCC2)NC(=O)N3c2cccc(OC)c2)cc1,-,0,-,28.2µM
O=C1COCC2(CN1Cc1ccccc1)CN(C(=O)C1(c3ccccc3)CC1)C2,0,0,0,79µM
Cc1ccc(CCN2CCC3(Cc4ccccc4CN([S+](C)(=O)[O-])C3)C2)cc1 (stereo not drawn),-,?,-,0
Cc1ccc(-c2noc([C@@H]3C[C@H](NS(=O)(=O)c4ccc(F)cc4)CN3C)n2)cc1,0,?,44.7µM,?
Cc1cc(F)ccc1OC1CN(Cc2ccc(C(F)(F)F)cc2)C1,0,100µM,0,?
O=C(NC1CCN(c2cc(-c3ccccc3)[nH]n2)CC1)c1cc(F)ccc1Cl,0,?,0,?
O=C(Nc1ccccc1)NC1CCN(Cc2cccc(-c3ccc(F)c(F)c3)c2)CC1,-,20µM,-,16µM
Cc1ccc(C)c(-c2cc3c(=O)n(CCNC(=O)c4ccccc4Cl)ccn3n2)c1,0,44.7µM,0,35.5µM
Cc1cc(F)ccc1OC1CN(C(=O)c2ccccc2)C1,0,?,17.8µM,?
Cc1cc(OCCN(C)C)c(C)c2c1CC[C@@H]([C@H](C)C(=O)NCc1ccccc1)C2,0,50µM,0,56µM
Cn1ccc(NC(=O)[C@@H]2C[C@H](c3ccc(F)cc3)N(Cc3ccccc3Cl)C2)n1,?,50.1µM,0,?
O=C(N[C@H]1CCN2C(=O)c3cc(-c4ccsc4)ccc3NC(=O)[C@H]12)c1cccc(F)c1,0,0,0,0
COc1ccc(Nc2ccnc(N3CCC(N[S+](=O)([O-])c4ccc(C)cc4)CC3)n2)cc1,-,28.2µM,-,25.1µM
COCCN[C@@H]1C[C@@H]2c3[nH]c4ccccc4c3C[C@@H](C(=O)OC)N2[C@H](c2ccc(F)c(F)c2)C1,?,22.4µM,0,25.1µM
COc1ccc(CNc2ncnc3c2CN(C2CCNC2)C(=O)CN3C)cc1OC (stereo not drawn),-,?,-,0
O=C(O)c1cnc(-c2cc(NCc3ccccn3)nc3[nH]ccc23)c(Cl)c1,0,0,40µM,0
O=C(NC1CCN(c2cc(-c3ccccc3)[nH]n2)CC1)c1cccc(Cl)c1,0,28µM,0,?
CC1=C[C@@H](CNC2CCOCC2)[C@H](C(C)C)C[C@H]1Cc1nc2ccccc2n1C,0,?,0,?
Cc1cc(C(=O)N2CC(n3c(C)cnc3-c3ccccc3)C2)n(C)n1,-,0,-,0
SMILES,hNpr1 antagonist,HEK293 tox,FLuc inh,NIH3T3 tox
CC(=O)Nc1ccc(C(=O)NC[C@@H]2C=C(C)[C@H](Cc3nnc(-c4ccccc4F)o3)C[C@H]2C(C)C)cc1,0,28.2µM,0,?
O=C(NCCc1cnc[nH]1)C1CC(=O)N(c2n[nH]c3ccccc23)C1 (stereo not drawn),0,0,0,0
Cc1noc(C)c1-c1cccc(CCOc2cnc3c(ccn3CC(=O)O)c2)c1,0,?,0,50.1µM
COc1cccc(CN2CCc3c(cc(C(=O)Nc4ccc(C)cc4C)n3C)C2)c1,0,?,15.8µM,?
COc1cccc(CCC(=O)N2CCC(N3C(=O)N(C)CC34CCOC4)CC2)c1 (stereo not drawn),-,0,-,?
CCc1ccc(CNC(=O)CCC2CCCN(S(=O)(=O)c3ccccc3C)C2)cc1 (stereo not drawn),0,39.8µM,0,?
N#Cc1cccc(C(=O)N2CCCCCCNC(=O)CC2)c1,0,0,0,0
COc1ccc(C(=O)Nc2nc3c(s2)C[C@@H]2[C@](C)(CO)[C@H](O)CC[C@@]2(C)[C@@H]3CC(=O)N2CCC(C)CC2)cc1,0,?,0,17.8µM
Cc1cc(C)cc(-c2ccc(CN3CCCC(NC(=O)c4ccccn4)C3)cc2)c1 (stereo not drawn),-,?,-,14µM
CC(C)CN1C(=O)COC[C@@H]1[C@H](O)c1ccc(NC(=O)c2ccc3c(c2)OCO3)cc1,0,0,63.1µM,0
COc1ccc(C(=O)NC2CCN(c3cc(-c4ccc(Cl)cc4)[nH]n3)C2)c(C)c1 (stereo not drawn),0,?,0,?
Cc1noc(C)c1-c1cc2c(cc(-c3ccccc3)n2C)c(Nc2ccncn2)n1,0,32µM,0,?
COc1cccc(C(=O)N(C)Cc2ccc(-c3ccccc3)cc2)c1,0,71µM,0,?
O=C(c1ccc2ccccc2n1)N1CCN(C(=O)c2nnn3c2COC(c2ccccc2)C3)CC1 (stereo not drawn),0,0,0,0
O=S(=O)(c1cccc2ccccc12)N1CCCC(CO)(Cc2cccc(Cl)c2)C1 (stereo not drawn),0,?,0,45µM
CC(=O)Nc1ccc(CC(=O)N2CCC(C)(c3noc(-c4cccnc4)n3)CC2)cc1,-,?,-,0
COc1ccc(CNC(=O)CN2C(=O)NC(c3ccc(Cl)cc3)C3=C2COC3=O)cc1 (stereo not drawn),0,?,0,?
N#Cc1cccc(CN2CCOC[C@H]2c2ncc(-c3ccc(Cl)cc3)[nH]2)c1,?,?,0,100µM
O=C(C1CCCN(c2nccc(Nc3ccccc3F)n2)C1)N1CCOCC1 (stereo not drawn),-,?,-,0
COc1ccc(CCN2CCC(CN(C)Cc3nc(C(C)C)cs3)CC2)cc1,0,31.6µM,0,?
Cc1noc(C)c1-c1cc2c(cc(C)n2C)c(NCCN(C)C)n1,0,?,0,?
COc1ccc(Nc2ccnc(N3CCN(C(=O)Cc4ccc(F)cc4)CC3)n2)cc1,-,11.2µM,-,25.1µM
COCC(=O)NC[C@@H]1C=C(C)[C@H](Cc2nc3ccc(C)cc3[nH]2)C[C@H]1C(C)C,0,?,0,50.1µM
c1ccc2oc([C@H]3CCN(C4CCOCC4)C3)nc2c1,0,0,79.4µM,0
c1cc(-c2nc3c(c(NCCCn4ccnc4)n2)CCNCC3)ccn1,0,0,0,0
COc1cccc(C(=O)Nc2cnc(-c3ccccc3)nc2)c1,0,?,0,0
CCc1ccc(N2CC(c3noc(-c4ccccc4)n3)CC2=O)cc1 (stereo not drawn),0,79µM,0,?
COc1ccc(-c2nnc3ccc(N4CCc5ccccc5C4)nn23)nc1,0,56.2µM,0,?
COc1cc(C(=O)NC2CCCc3c2[nH]c2ccccc32)cc(OC)c1OC (stereo not drawn),0,?,0,?
O=C(COc1ccccc1)N1CCC(c2n[nH]c(=O)n2Cc2ccc(F)cc2)CC1,0,?,0,28µM
